For ten molecules, Potency and outcome results are on record in PubChem BioAssay (NCATS).

Inconclusive results are not listed. Activity calls are given as the source filed them. Calls come from the whole dose curve; as a rule, active = well fitted curve in the direction sought with a large enough effect; inconclusive = small, poorly fitted or top-dose-only effect, or another doubt; inactive = no such curve, though single readings can be large; an effect the other way counts as inactive or inconclusive.

The nature of assay [1]: Primary qHTS for inhibitors of nuclear receptor binding SET domain protein 2 (NSD2) in an isogenic RCH-ACV NSD2 p.E1099K mutant (9B) (AID 1645876; note: nearly all actives have a fitted effect of over 70% in size; note: potency is the fitted concentration of half-maximal effect). (qHTS replaces the single test concentration by a dilution series.)
Assay [2] in a line: Primary qHTS for inhibitors of nuclear receptor binding SET domain protein 2 (NSD2) in an RCH-ACV wild type WT cells (2C) (AID 1645877). Note: nearly all actives have a fitted effect of over 70% in size. Note: potency is the fitted concentration of half-maximal effect.
Assay [3] concerns the target Phospholipid hydroperoxide glutathione peroxidase GPX4 (Homo sapiens) (UniProt P36969). Nature of the assay: Primary qHTS Assay for Inhibitors of Recombinant Selenoprotein Glutathione Peroxidase 4 (GPX4) (AID 1845192). Note: nearly all actives have a fitted effect of over 65% in size. Note: potency is the fitted concentration of half-maximal effect. Put shortly:
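GR-coupled readout: 100 nM GR, 1 mM GSH, 0.5 mM NADPH; NADPH fluorescence (ex 340/em 450 nm) read at t=0 and after 15 min RT. GPX4 200 nM, preincubated 30 min with compound; substrate 0.5 mM CHP.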

For assay [4], the target named is Rap guanine nucleotide exchange factor 3 (Homo sapiens) (UniProt O95398). Put plainly: Confirmatory qHTS for agonist of cAMP-regulated guanine nucleotide exchange factor 3 (EPAC1) (AID 1645881).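 Note: EPAC1 catalysed release of BODIPY-GDP from Rap1B seen as fluorescence loss; nearly all actives have a fitted effect of over 75% in size.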
The target in assay [5] is Rap guanine nucleotide exchange factor 4 (Homo sapiens) (UniProt Q8WZA2). Put plainly: Confirmatory qHTS for agonist of cAMP-regulated guanine nucleotide exchange factor 4 (EPAC2) (AID 1645884).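 Note: nucleotide exchange releases bodipy-GDP from Rap1 and this lowers its fluorescence; nearly all actives have a fitted effect of over 65% in size.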
Assay [6] shares this target. Put plainly: Confirmatory qHTS for antagonist of cAMP-regulated guanine nucleotide exchange factor 4 (EPAC2) (AID 1645885). Note: nearly all actives have a fitted effect of over 25% in size. Note: potency is the fitted concentration of half-maximal effect.
For assay [7], the target named is Glutathione peroxidase 1 (Homo sapiens) (UniProt P07203). Nature of the assay: Primary qHTS Assay for Inhibitors of Recombinant Selenoprotein Glutathione Peroxidase 1 (GPX1) (AID 1845191). Note: nearly all actives have a fitted effect of over 65% in size. Put shortly: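 Recombinant GPX1 (10 nM final) was preincubated with compound for 30 min at room temperature, then reacted with 1 mM GSH, 0.5 mM CHP, 0.5 mM NADPH and 100 nM glutathione reductase; NADPH fluorescence (340/450 nm) was read at 0 and 15 min.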

Assay [8] has as its target Rap guanine nucleotide exchange factor 3 (Homo sapiens) (UniProt O95398). Nature of the assay: Confirmatory qHTS for antagonist of cAMP-regulated guanine nucleotide exchange factor 3 (EPAC1) (AID 1645880). Note: nearly all actives have a fitted effect of over 55% in size. Note: potency is the fitted concentration of half-maximal effect. Put shortly:
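Nucleotide exchange uses 100 nM EPAC1, 250 nM RAP1B-BODIPY-GDP and 50 uM GDP, with compounds in a concentration-titration series. After 5 min at room temperature, fluorescence (480 nm ex/540 nm em) is read every 5 min for 30 min. Data are normalized to control ATA and DMSO.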

The target is the same in assay [9]. Nature of the assay: Counterscreen qHTS for antagonist of cAMP-regulated guanine nucleotide exchange factor 3 (EPAC1) (AID 1645888).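 Note: fluorescence loss as bound BODIPY-GDP is released from Rap1B.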 Put shortly:
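Measured: fluorescence of BODIPY-GDP bound to Rap1B, which falls as exchange proceeds. Conditions include 50 uM competing GDP, 5 and 30 min reads, and a later cAMP challenge for antagonist detection.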

Rap guanine nucleotide exchange factor 4 (Homo sapiens), sequence (Q8WZA2 whole entry, looked up): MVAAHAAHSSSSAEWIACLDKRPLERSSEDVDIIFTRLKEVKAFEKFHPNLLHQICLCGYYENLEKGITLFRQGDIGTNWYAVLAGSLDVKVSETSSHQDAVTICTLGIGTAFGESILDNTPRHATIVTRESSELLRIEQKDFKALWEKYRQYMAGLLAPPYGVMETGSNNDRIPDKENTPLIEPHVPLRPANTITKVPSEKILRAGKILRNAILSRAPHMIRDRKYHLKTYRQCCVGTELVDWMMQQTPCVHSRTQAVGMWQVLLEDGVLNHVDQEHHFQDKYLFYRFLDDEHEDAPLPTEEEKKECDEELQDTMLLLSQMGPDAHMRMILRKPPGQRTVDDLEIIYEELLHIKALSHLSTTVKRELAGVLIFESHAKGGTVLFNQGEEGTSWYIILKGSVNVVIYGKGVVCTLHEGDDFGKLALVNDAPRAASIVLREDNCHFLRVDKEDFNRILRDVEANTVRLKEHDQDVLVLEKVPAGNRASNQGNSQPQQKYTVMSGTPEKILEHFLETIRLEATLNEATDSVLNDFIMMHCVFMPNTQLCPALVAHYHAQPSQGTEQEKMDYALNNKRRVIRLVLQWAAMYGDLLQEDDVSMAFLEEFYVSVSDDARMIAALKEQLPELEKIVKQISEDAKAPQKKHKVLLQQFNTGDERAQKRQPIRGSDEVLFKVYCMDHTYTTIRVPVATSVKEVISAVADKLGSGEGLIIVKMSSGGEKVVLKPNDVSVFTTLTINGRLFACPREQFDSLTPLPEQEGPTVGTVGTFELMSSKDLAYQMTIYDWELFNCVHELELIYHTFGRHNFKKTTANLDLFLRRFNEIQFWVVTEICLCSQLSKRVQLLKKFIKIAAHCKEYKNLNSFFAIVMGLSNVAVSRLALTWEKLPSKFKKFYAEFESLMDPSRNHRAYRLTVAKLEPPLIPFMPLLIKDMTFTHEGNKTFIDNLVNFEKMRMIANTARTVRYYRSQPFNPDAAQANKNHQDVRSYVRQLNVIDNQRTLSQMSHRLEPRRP
Glutathione peroxidase 1 (Homo sapiens), sequence (P07203 whole entry, looked up): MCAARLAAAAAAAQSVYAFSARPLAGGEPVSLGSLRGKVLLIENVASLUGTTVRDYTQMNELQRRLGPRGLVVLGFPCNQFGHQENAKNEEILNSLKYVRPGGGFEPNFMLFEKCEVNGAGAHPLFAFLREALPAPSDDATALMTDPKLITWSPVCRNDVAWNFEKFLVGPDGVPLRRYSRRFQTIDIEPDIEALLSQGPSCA
Phospholipid hydroperoxide glutathione peroxidase GPX4 (Homo sapiens), sequence (P36969 whole entry, looked up): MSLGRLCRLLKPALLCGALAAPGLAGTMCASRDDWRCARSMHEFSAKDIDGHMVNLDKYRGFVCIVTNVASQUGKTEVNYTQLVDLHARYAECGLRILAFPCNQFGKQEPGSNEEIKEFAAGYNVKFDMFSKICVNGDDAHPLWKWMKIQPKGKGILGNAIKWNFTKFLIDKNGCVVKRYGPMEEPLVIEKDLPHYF
Rap guanine nucleotide exchange factor 3 (Homo sapiens), sequence (O95398 whole entry, looked up): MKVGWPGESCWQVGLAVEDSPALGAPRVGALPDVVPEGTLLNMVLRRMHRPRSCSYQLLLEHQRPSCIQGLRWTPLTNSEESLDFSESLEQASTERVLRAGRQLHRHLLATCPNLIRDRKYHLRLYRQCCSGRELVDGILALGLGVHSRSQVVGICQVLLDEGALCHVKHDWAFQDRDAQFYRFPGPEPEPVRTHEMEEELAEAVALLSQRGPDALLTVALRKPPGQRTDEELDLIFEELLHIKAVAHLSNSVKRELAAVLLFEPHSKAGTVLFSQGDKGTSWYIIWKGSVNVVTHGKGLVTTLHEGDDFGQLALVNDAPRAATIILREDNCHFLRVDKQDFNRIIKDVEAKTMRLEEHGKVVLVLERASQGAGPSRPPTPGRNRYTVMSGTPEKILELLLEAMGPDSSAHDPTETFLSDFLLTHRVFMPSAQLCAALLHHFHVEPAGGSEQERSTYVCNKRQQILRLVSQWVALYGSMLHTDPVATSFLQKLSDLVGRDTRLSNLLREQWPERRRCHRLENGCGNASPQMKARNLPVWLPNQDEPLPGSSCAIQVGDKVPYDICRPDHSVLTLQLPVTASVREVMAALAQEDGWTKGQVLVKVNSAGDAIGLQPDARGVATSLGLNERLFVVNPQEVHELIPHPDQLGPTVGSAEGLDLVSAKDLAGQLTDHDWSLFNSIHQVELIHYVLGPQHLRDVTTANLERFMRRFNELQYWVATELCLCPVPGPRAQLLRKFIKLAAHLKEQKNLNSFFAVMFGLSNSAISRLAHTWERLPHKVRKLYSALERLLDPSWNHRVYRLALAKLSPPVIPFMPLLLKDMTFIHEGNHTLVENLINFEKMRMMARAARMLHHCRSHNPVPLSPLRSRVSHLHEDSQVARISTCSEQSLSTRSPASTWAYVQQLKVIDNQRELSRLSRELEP

`Cn1c(=O)c2[nH]c(Br)nc2n(C)c1=O`: the Potency entry in [1], in assay [2] and in assay [3] was “inactive” throughout.
As to `CO[C@H]1C=CO[C@@]2(C)Oc3c(C)c(O)c4c(O)c(c(/C=N/N5CCN(C)CC5)c(O)c4c3C2=O)NC(=O)/C(C)=C\C=C[C@H](C)[C@H](O)[C@@H](C)[C@@H](O)[C@@H](C)[C@H](OC(C)=O)[C@@H]1C`, the result in [4] and in assay [5] was inactive. Moreover, the Potency is 44.1 µM (active) in assay [6] and 17.8 µM (active) in assay [3]. Moreover, in assay [7], the Potency entry is “inactive”.
Consider `C=C[C@@]1(C)CC(=O)[C@]2(O)[C@@]3(C)[C@@H](O)CCC(C)(C)[C@@H]3[C@H](O)[C@H](OC(C)=O)[C@@]2(C)O1`, for which the Potency in assay [1] is 0.841 µM (active). Moreover, the Potency entry in assay [7] is “inactive”.
For `CCCCCCCCCCCCSCCOCCO`, the Potency entry in [1], in assay [2] and in assay [3] was “inactive” in each case.
As to `CC[N+](C)(CC)CCOC(=O)C(O)(c1ccccc1)C1CCCCC1` (stereo not given), the Potency entry in assay [1] and in assay [3] was “inactive” throughout.
In the case of `COc1ccc(C(=O)c2ccccc2)c(O)c1`, the Potency entry in assay [8], in assay [7] and in assay [3] was “inactive” each time. The molecule was called inactive in assay [4] and in [5]. Also, the Potency in [6] is 31.2 µM (active).
For the molecule `C=C1c2cccc(O)c2C(O)=C2C(=O)[C@]3(O)C(O)=C(C(N)=O)C(=O)[C@@H](N(C)C)[C@@H]3[C@@H](O)[C@H]12`, the Potency entry in assay [1] and in assay [6] was “inactive” in each case. In addition, the results for the Potency in assay [8] and in [3] were 47.8 µM (active) and 11.2 µM (active), respectively. Also, the outcome in [4], in [5] and in assay [9] was inactive.
Consider `CCCCCCCCCCCCOCCOCCOCCOCCOCCOCCOCCOCCOCCO`, for which, in assay [2], the Potency was 11.9 µM (active). In addition, in assay [3], the Potency result was “inactive”.
Take `CC(C)(C)NC[C@H](O)COc1cccc2c1CCCC2=O`: the Potency result in [1], in [2] and in [3] was “inactive” each time.
For `CCCCc1cc2ccccc2c(OCCN(C)C)n1`, the Potency in assay [2] was 18.8 µM (active). In addition, the Potency entry in [3] is “inactive”.
